Source: PubChem BioAssay
Calls of active or inactive are those of the source. Unless noted, no rule for the calls is given here.

How the values were obtained:
[1] = system: Wnt5a (protein binding on small-molecule microarray); test: small molecules binding Wnt5a protein – biophysical, small-molecule microarray, 635/667 nm fluorescence, primary screen (AID 1142); conditions: 635 nm fluorescence, higher = more signal;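 also: fluorescence read at 667 nm with signal to noise per printed feature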
[2] = ATP-based viability of Huh7 replicon cells – cell-based, CellTiter-Glo luminescence, basal, 48 h, cytotoxicity control for HCV replication inhibitor project, primary screen (AID 1143); conditions: higher = more signal, called active from +8 up or from −8 down;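 also: Huh7 hepatoma cells carrying a hepatitis C replication reporter with no stimulus; test concentration not given here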
[3] = Pseudomonas biofilm growth suppression – PAO1 strain, BacTiter-Glo luminescence, LB-PBS, primary screen (AID 1144); conditions: P. aeruginosa PAO1 biofilm, 12 h, higher = more signal
[4] = basal CRE-LacZ reporter activity in PC12 – cell-based, unstimulated, primary screen (AID 1145); conditions: no forskolin, luminescence, 4.5 h, higher = more signal, called active from +8 up or from −8 down
[5] = forskolin-driven CRE-LacZ activity in PC12 – cell-based, CRE-LacZ reporter, forskolin-stimulated, primary screen (AID 1146); conditions: luminescence, 4.5 h, higher = more signal, called active from +8 up or from −8 down;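 also: PC12 cells with 6xCRE LacZ reporter stimulated by forskolin 10 µM; beta-galactosidase reporter signal reflecting CREB driven transcription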
[6] = target: Streptavidin (Streptomyces avidinii) (UniProt P22629); test: compounds binding control protein streptavidin – biophysical, small-molecule microarray, 635/667 nm fluorescence, artefact control for SMM compound annotation, primary screen (AID 1147); conditions: higher = more signal;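 also: signal reflects streptavidin binding to arrayed compounds as a control protein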
[7] = probe aInhba binding on compound microarray – biochemical, small-molecule microarray, 635/667 nm fluorescence, primary screen (AID 1148); conditions: higher = more signal;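 also: score merges 667nm spot fluorescence with signal-to-noise for antibody binding to printed compounds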
Torsin-1A (Homo sapiens) [8] = target: Torsin-1A (Homo sapiens) (UniProt O14656); test: TOR1A wild-type binding on microarray – cell lysate, small-molecule microarray, lysate, 635/667 nm, primary screen (AID 1149); conditions: COS7 hTOR1A-WT lysate, 635 nm fluorescence, higher = more signal
Torsin-1A (Homo sapiens) [9] = target: Torsin-1A (Homo sapiens) (UniProt O14656); test: torsin A mutant lysate binding on microarrays – cell lysate, small-molecule microarray, COS7 lysate, 635/667 nm fluorescence, primary screen (AID 1150); conditions: COS7 hTOR1A mutant lysate, 635 nm fluorescence, higher = more signal;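 also: score pools 667 nm emission and signal to noise measuring lysate protein binding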
[10] = system: Sonic hedgehog protein (Shh); test: Sonic hedgehog microarray binding compounds – biochemical, small-molecule microarray, 635/667 nm fluorescence, primary screen (AID 1151); conditions: 635 nm fluorescence, higher = more signal;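 also: Shh protein binding to compounds spotted on small-molecule microarray slides; score combines spot fluorescence intensity with signal-to-noise across triplicate slides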

Streptavidin (Streptomyces avidinii), sequence (P22629 whole entry, looked up): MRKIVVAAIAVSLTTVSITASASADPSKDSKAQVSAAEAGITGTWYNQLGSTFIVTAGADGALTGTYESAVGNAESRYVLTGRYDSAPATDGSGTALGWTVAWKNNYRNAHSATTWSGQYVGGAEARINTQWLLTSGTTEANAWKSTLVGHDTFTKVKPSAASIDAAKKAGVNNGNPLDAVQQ
Torsin-1A (Homo sapiens), sequence (O14656 whole entry, looked up): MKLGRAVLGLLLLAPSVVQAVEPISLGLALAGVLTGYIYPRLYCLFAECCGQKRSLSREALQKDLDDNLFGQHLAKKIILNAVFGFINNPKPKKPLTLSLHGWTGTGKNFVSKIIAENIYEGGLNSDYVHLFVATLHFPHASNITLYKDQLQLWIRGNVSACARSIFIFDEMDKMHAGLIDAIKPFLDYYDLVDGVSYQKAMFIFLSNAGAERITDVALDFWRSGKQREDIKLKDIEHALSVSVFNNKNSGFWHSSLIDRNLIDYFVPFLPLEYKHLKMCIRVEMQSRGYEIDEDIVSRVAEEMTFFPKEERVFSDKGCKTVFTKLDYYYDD

| SMILES | composite z-score [1] | z-score [2] | z-score [3] | z-score [4] | z-score [5] | composite z-score [6] | composite z-score [7] | composite z-score (Torsin-1A (Homo sapiens) [8]) | composite z-score (Torsin-1A (Homo sapiens) [9]) | composite z-score [10] |
| --- | --- | --- | --- | --- | --- | --- | --- | --- | --- | --- |
| CN1C(=O)C2CC=C(C3=CCO[C@@H]3[C@H]3CCCN3S(=O)(=O)c3ccccc3[N+](=O)[O-])CC2C1=O (stereo not given in full) | 0.0169 | 0.459 (inactive) | 0.0769 (inactive) | -0.505 (inactive) | 1.14 (inactive) | -0.102 | 0.0516 | -0.23 | -0.282 | -0.151 |
| CCCCN1CC=CC23O[C@@H]4/C=C\CCCOC(=O)C4[C@H]2C(=O)N(CCCCCCO)[C@@H]3C1=O (stereo not given in full) | -0.525 | 0.121 (inactive) | -1.2 (inactive) | 0.475 (inactive) | -0.34 (inactive) | -0.654 | -0.154 | -1.63 | -1.49 | 0.145 |
| O=C(NC1CC1)[C@@H]1c2ccccc2C(=O)N(C2CCCCC2)[C@H]1c1ccc(CO)cc1 | 0.0033 | -1.49 (inactive) | 0.446 (inactive) | -0.0259 (inactive) | -0.592 (inactive) | -0.104 | -0.221 | -0.164 | 0.324 | -0.118 |
| CC(C)C[C@@H]1NC(=O)[C@H]2C[C@@H](C(=O)O)[C@@H](c3cccc(OCCO)c3)N2C1=O | -0.107 | -0.513 (inactive) | -0.443 (inactive) | 0.561 (inactive) | -0.411 (inactive) | -0.0612 | 0.0228 | 0.994 | 2.17 | 1.42 |
| CC(C)C[C@@H]1NC(=O)[C@@H]2C[C@H](C(=O)NCCCCCNC(=O)CS)[C@H](c3ccc(O)cc3)N2C1=O | -0.025 | -4.33 (inactive) | -0.455 (inactive) | -0.809 (inactive) | -0.661 (inactive) | -0.799 | -0.045 | 1.87 | 2.08 | 1.99 |
| Cc1ccc(S[C@]2(C(=O)NCc3ccccc3)CC(=O)N(Cc3ccccc3Cl)[C@@H]2c2ccc(CO)cc2)cc1 | -0.132 | -1.87 (inactive) | -0.491 (inactive) | -0.0512 (inactive) | -0.226 (inactive) | -0.744 | 0.298 | 0.163 | 0.0869 | 0.469 |
| [N-]=[N+]=NCc1ccccc1[C@H]1OC(c2ccc(OCCCO)cc2)=N[C@@]1(CCS(=O)(=O)c1ccccc1)C(=O)O | -0.0632 | -0.0569 (inactive) | 0.637 (inactive) | -0.435 (inactive) | -0.427 (inactive) | 0.729 | -0.13 | -0.359 | 0.622 | -1.37 |
| C=C(C(=O)CC[C@@H](OC(=O)c1ccccc1-c1ccccc1C(=O)O)c1ccc(CO)o1)C(C)C | 0.389 | -0.115 (inactive) | -0.306 (inactive) | 1.47 (inactive) | 1.73 (inactive) | -0.539 | 0.0051 | 1.28 | 0.317 | 1.65 |
| [N-]=[N+]=Nc1ccccc1C[C@@]1(C(=O)NCc2ccccc2)N=C(c2ccc(OCCCO)cc2)O[C@@H]1c1ccccc1 | 0.967 | -5.24 (inactive) | -1.15 (inactive) | 1.4 (inactive) | -1.99 (inactive) | 0.877 | 0.175 | 0.324 | 0.506 | 0.242 |
| Cc1ccc(S[C@]2(C(=O)NC(C)C)CC(=O)N(Cc3ccccc3)[C@@H]2c2ccc(CO)cc2I)cc1 | -0.114 | -1.99 (inactive) | 1.2 (inactive) | 0.0548 (inactive) | 0.0831 (inactive) | -0.864 | -0.128 | -0.782 | 0.0888 | -0.421 |
| C=CCNC(=O)[C@@H]1[C@H]2C(=O)O[C@H](c3ccccc3)[C@H](c3ccccc3)N2[C@H](c2ccc(O)cc2)[C@@]12C(=O)Nc1ccc(C#CC3=CCCCC3)cc12 | 0.779 | -4.01 (inactive) | -0.909 (inactive) | 0.119 (inactive) | -0.679 (inactive) | 1.72 | 1.05 | 0.857 | 0.975 | 2.03 |
| CC(C)Cc1ccc(CN2CC[C@@H](NC(=O)c3ccccc3)C2)cc1 | -0.36 | -2.65 (inactive) | 0.241 (inactive) | 3.31 (inactive) | 0.603 (inactive) | -0.238 | -0.157 | 0.205 | 0.134 | -0.0199 |
| O=C1O[C@H](c2ccccc2)[C@H](c2ccccc2)N2[C@H]1[C@@H](C(=O)Nc1nc3ccccc3s1)[C@]1(C(=O)Nc3ccccc31)[C@H]2c1ccccc1OCCO | -0.023 | -4.68 (inactive) | -0.804 (inactive) | 0.272 (inactive) | 0.519 (inactive) | 1.25 | 0.161 | 0.869 | 1.11 | 0.465 |
| O=C1C2C=CC(C(O)C3CCCCC3)N(Nc3ccccc3F)C2C(=O)N1c1ccccc1 (stereo not given) | 0.442 | -2.88 (inactive) | -0.469 (inactive) | 0.826 (inactive) | -0.904 (inactive) | 1.5 | 0.448 | 0.258 | 1.12 | -0.324 |
| CCCC[C@@H](O)C1=C(C)Cn2c(=O)n(-c3ccccc3)c(=O)n2[C@H]1CO | 0.0027 | -1.07 (inactive) | -0.275 (inactive) | 1.77 (inactive) | -0.844 (inactive) | -0.463 | -0.251 | 0.0705 | 0.141 | 0.317 |
| Cc1cccc([C@H]2C[C@H]3C(Br)=C[C@@]2(CO)C(=O)[C@]32CO2)c1 | 0.253 | -0.376 (inactive) | -0.53 (inactive) | -0.595 (inactive) | 3.9 (inactive) | -0.376 | -0.128 | -1.59 | -1.08 | 0.462 |
| CCCCCN1CC=CC23O[C@@H]4/C=C\CCCOC(=O)C4[C@H]2C(=O)N(CCCCCO)[C@@H]3C1=O (stereo not given in full) | -0.827 | -0.347 (inactive) | -0.678 (inactive) | -1.03 (inactive) | 0.0118 (inactive) | -0.878 | -0.128 | -2.11 | -1.09 | -0.0251 |
| C=CCOC(=O)[C@H]1[C@@H]2C(=O)O[C@@H](c3ccccc3)[C@@H](c3ccccc3)N2[C@@H](c2ccc(OCCOC(=O)[C@H]3C[C@H]4C(=O)NCC(=O)N4[C@H]3c3ccc(O)cc3)cc2)[C@]12C(=O)Nc1ccccc12 | 0.592 | -0.525 (inactive) | -0.799 (inactive) | -1.08 (inactive) | -0.306 (inactive) | 0.341 | 0.615 | 0.603 | 1.14 | 2.22 |
| COCCOC(=O)N1C(=O)[C@@]2(c3cc(C#CC4=CCCCC4)ccc31)[C@H](c1ccc(O)cc1)N1[C@H](c3ccccc3)[C@H](c3ccccc3)OC(=O)[C@H]1[C@@H]2C(=O)N1CCc2cc(OC)c(OC)cc2C1 | -0.0266 | -0.713 (inactive) | 0.315 (inactive) | -0.375 (inactive) | 0.109 (inactive) | 0.112 | 0.103 | 0.175 | 0.893 | 0.514 |
| CCCCCN1CC=CC23O[C@@H]4/C=C\CCCOC(=O)C4[C@H]2C(=O)N(CCO)[C@@H]3C1=O (stereo not given in full) | -0.243 | -2.03 (inactive) | -2.97 (inactive) | -1.98 (inactive) | -0.508 (inactive) | -0.666 | -0.183 | 0.642 | 1.58 | 0.0256 |
| N#Cc1ccc(NN2C(C(O)c3ccc(B(O)O)cc3)C=CC3CN(c4ccccc4)C(=O)C32)cc1 (stereo not given) | -0.465 | -0.0138 (inactive) | -0.454 (inactive) | -0.898 (inactive) | -0.758 (inactive) | 0.287 | -0.128 | -0.0754 | 0.103 | -0.944 |
| Cc1ccc(S[C@]2(C(=O)NCc3ccccc3)CC(=O)N(Cc3ccccc3C(F)(F)F)[C@@H]2c2ccc(CO)cc2I)cc1 | -0.264 | -1.5 (inactive) | 1.59 (inactive) | 1.06 (inactive) | 2.24 (inactive) | -0.464 | 0.144 | -0.545 | -0.45 | -0.26 |
| OCCCc1cc[n+](Cc2cc3c(cc2Br)OCO3)cc1 | -0.265 | -0.633 (inactive) | 0.0177 (inactive) | -0.374 (inactive) | -0.121 (inactive) | -0.838 | -0.209 | -1.27 | -0.561 | -0.508 |
| O=C1NC(=O)C2C1C=CC(C(O)c1ccc(F)cc1)N2Nc1ccc(Cl)cc1Cl (stereo not given) | -0.166 | -1.79 (inactive) | -0.762 (inactive) | 0.0535 (inactive) | -0.207 (inactive) | -0.346 | -0.0645 | -0.556 | -0.348 | -0.354 |
| Cc1ccc(S[C@]2(C(=O)NCCN3CCOCC3)CC(=O)N(C(C)C)[C@@H]2c2ccc(CO)cc2I)cc1 | -0.141 | -2.88 (inactive) | -0.121 (inactive) | -0.116 (inactive) | -0.395 (inactive) | -0.676 | 0.0228 | -0.533 | -0.26 | -0.0348 |
| C=C(CCCC)/C(=C/C[C@@H](OC(C)=O)c1ccc(OCCO)cc1)c1cc(C(=O)OC)ccc1OC | -0.0169 | -3.57 (inactive) | 0.412 (inactive) | 5.45 (inactive) | 0.574 (inactive) | 0.313 | -0.176 | 0.929 | 0.687 | 1.04 |
| CCCC=C(CCC)[C@@H](NC(=O)c1ccc(C(=O)OC)cc1)c1ccc(C(=O)OC)cc1 | 0.41 | -2.2 (inactive) | 0.668 (inactive) | 1.53 (inactive) | 1.06 (inactive) | 0.239 | 0.18 | -0.266 | -0.415 | -1.35 |
| COC(=O)C1=CC(CCCO)=CC(c2ccc(CN3CCCC3)cc2)N(C)C=C1C(=O)OC (stereo not given) | 0.408 | 0.209 (inactive) | 0.0505 (inactive) | -0.464 (inactive) | -0.0736 (inactive) | 0.532 | 0.0658 | -1.01 | -0.418 | -0.284 |
| C[C@@]1([C@@H](NS(=O)(=O)c2cccc3cccnc23)c2ccc(-c3ccccc3)cc2)C[C@H]1C1CCCCC1 | 0.17 | -2.15 (inactive) | 0.33 (inactive) | 0.583 (inactive) | -0.152 (inactive) | 1.15 | 0.417 | -0.293 | 0.0327 | -0.517 |
| C=CCOC(=O)[C@@H]1[C@H]2C(=O)O[C@H](c3ccccc3)[C@H](c3ccccc3)N2[C@H](c2ccc(OCCOC(=O)[C@H]3C[C@H]4C(=O)N[C@@H](CCCCN(C)C)C(=O)N4[C@H]3c3cccc(OCCO)c3)cc2)[C@@]12C(=O)Nc1ccccc12 | -0.234 | 0.132 (inactive) | -0.306 (inactive) | -0.394 (inactive) | -0.647 (inactive) | 1.61 | -0.141 | 1.2 | 0.824 | 0.769 |
